According to PubChem BioAssay AID1159580 (chemical genetic matrix, 2015):
Hit rate of the full screen: of about 5,500 compounds, about 2,000 (36%) were called active. Inconclusive results (about 18%) are left out. No stated cut-off is given here; in the data, active means normalized growth mostly below about 0.91 (no sharp cut-off); inconclusive means no clear call, values can overlap the other calls; inactive means mostly above about 0.92. The list shows a part of the results.

Assay: chemical genetic growth profiling, strain panel (AID 1159580);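 further: tested at 20 µM; growth read once vehicle control cultures reached saturation at 30 °C; 1 = growth at the plate median or of vehicle wells; lower values mean less growth of the strain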
Conditions: S. cerevisiae deletion strains, growth OD
[1] = locus YDL101C, strain DUN1, hits give low values
[2] = locus YHR030C, strain SLT2, hits give low values

Measured: normalized growth

CCCCCCCC1CC/C(=C\c2ccc(/C=C3\CCC(CCCCCCC)C3=O)cc2)C1=O (configuration not stated)
inactive: locus YAL013W, strain DEP1, hits give low values 1.01 | locus YBR229C, strain ROT2, hits give low values 1.01 | [1] 0.985 | locus YDL134C, strain PPH21, hits give low values 1.01 | locus YDR150W, strain NUM1, hits give low values 0.936 | locus YEL061C, strain CIN8, hits give low values 0.999 | locus YGR078C, strain PAC10, hits give low values 0.998 | [2] 1.07 | locus YHR087W, strain rtc3, hits give low values 1.01 | locus YJL187C, strain SWE1, hits give low values 1.01 | locus YJR043C, strain POL32, hits give low values 1.01 | locus YJR075W, strain HOC1, hits give low values 1.04 | locus YLR039C, strain RIC1, hits give low values 1.05 | locus YLR058C, strain SHM2 (second series), hits give low values 1.01 | locus YLR085C, strain ARP6, hits give low values 1.02 | locus YLR262C, strain YPT6, hits give low values 1.04 | locus YML094W, strain GIM5, hits give low values 0.979 | locus YMR219W, strain ESC1, hits give low values 1 | locus YMR263W, strain SAP30, hits give low values 1.01 | locus YNL153C, strain GIM3, hits give low values 1 | locus YNL298W, strain CLA4 (second series), hits give low values 1.04 | locus YNL322C, strain KRE1, hits give low values 0.994 | locus YNR030W, strain Alg12, hits give low values 1 | locus YPL055C, strain LGE1, hits give low values 0.97 | locus YPL241C, strain CIN2, hits give low values 0.978 | locus YPR135W, strain CTF4, hits give low values 1.03

CCCCCCCC1CCC/C1=N/OC(=O)c1cccs1 (configuration not stated)
inactive: locus YAR019C, strain CDC15, hits give low values 1.01 | locus YBL105C, strain PKC1, hits give low values 1.01 | locus YBR135W, strain CKS1, hits give low values 1.01 | locus YBR136W, strain MEC1, hits give low values 1 | locus YBR160W, strain CDC28, hits give low values 0.997 | locus YDL017W, strain CDC7, hits give low values 0.995 | locus YDL028C, strain MPS1, hits give low values 0.999 | [1] 0.973 | locus YDL108W, strain KIN28, hits give low values 0.996 | locus YDL132W, strain cdc53, hits give low values 0.991 | locus YDL214C, strain PRR2, hits give low values 0.965 | locus YDR052C, strain DBF4, hits give low values 0.983 | locus YDR054C, strain cdc34, hits give low values 0.989 | locus YDR226W, strain ADK1, hits give low values 0.996 | locus YDR477W, strain SNF1, hits give low values 0.957 | locus YER123W, strain YCK3, hits give low values 0.947 | locus YER133W, strain GLC7, hits give low values 0.97 | locus YFL009W, strain cdc4, hits give low values 0.992 | locus YFL029C, strain CAK1, hits give low values 1.01 | locus YFR003C, strain YPI1, hits give low values 1.01 | locus YFR019W, strain FAB1, hits give low values 0.938 | locus YFR028C, strain CDC14, hits give low values 0.98 | locus YGR040W, strain KSS1, hits give low values 0.967 | locus YGR052W, strain FMP48, hits give low values 0.988 | locus YGR092W, strain DBF2, hits give low values 0.906 | locus YHR079C, strain IRE1, hits give low values 0.871 | locus YHR082C, strain KSP1, hits give low values 1.07 | locus YHR205W, strain SCH9, hits give low values 0.753 | locus YIL147C, strain SLN1, hits give low values 0.992 | locus YJL095W, strain BCK1, hits give low values 0.91 | locus YJL128C, strain PBS2, hits give low values 1.01 | locus YJL157C, strain FAR1, hits give low values 0.967 | locus YJR016C, strain ILV3, hits give low values 0.99 | locus YJR066W, strain TOR1 (second series), hits give low values 0.934 | locus YJR066W, strain TOR1, hits give low values 0.986 | locus YKL048C, strain ELM1, hits give low values 0.985 | locus YKL067W, strain YNK1, hits give low values 0.939 | locus YKL101W, strain HSL1, hits give low values 0.934 | locus YKL193C, strain SDS22, hits give low values 1.02 | locus YKL203C, strain TOR2, hits give low values 1 | locus YLR133W, strain CKI1, hits give low values 0.96 | locus YLR403W, strain SFP1, hits give low values 0.945 | locus YML070W, strain DAK1, hits give low values 0.902 | locus YMR001C, strain CDC5, hits give low values 1.02 | locus YMR205C, strain PFK2 (second series), hits give low values 0.944 | locus YMR277W, strain FCP1, hits give low values 1.03 | locus YNL006W, strain LST8, hits give low values 1.01 | locus YNL020C, strain ARK1, hits give low values 0.896 | locus YNL161W, strain CBK1, hits give low values 1.02 | locus YNL183C, strain NPR1, hits give low values 0.944 | locus YNL207W, strain RIO2, hits give low values 0.976 | locus YNL222W, strain SSU72, hits give low values 1.02 | locus YNL307C, strain MCK1 (second series), hits give low values 0.901 | locus YOL078W, strain AVO1, hits give low values 1.02 | locus YOL136C, strain PFK27, hits give low values 0.961 | locus YOR061W, strain CKA2, hits give low values 0.88 | locus YOR119C, strain RIO1, hits give low values 1.03 | locus YOR231W, strain MKK1, hits give low values 0.859 | locus YOR329C, strain SCD5, hits give low values 1.02 | locus YPL031C, strain PHO85, hits give low values 0.935 | locus YPL153C, strain RAD53, hits give low values 0.937 | locus YPL204W, strain HRR25, hits give low values 0.919 | locus YPL209C, strain IPL1, hits give low values 1 | locus YPR025C, strain CCL1, hits give low values 1.02 | locus YPR106W, strain ISR1, hits give low values 0.999 | locus YPR111W, strain DBF20, hits give low values 0.991 | strain NNK1, hits give low values 0.987 | strain TSCII, hits give low values 0.995
active: [2] 0.763 | locus YLR113W, strain HOG1, hits give low values 0.739 | locus YPL256C, strain CLN2, hits give low values 0.858
